Consider 17 compounds from PubChem BioAssay (NCATS).

Assay in all cases: qHTS profiling for inhibitors of Plasmodium falciparum proliferation (AID 504749); note: nearly all actives have a fitted effect of over 60% in size
What all share (settings): P. falciparum in erythrocytes, SYBR Green DNA, 72 h; series mostly up to 28.7 µM
In general terms: qHTS replaces the single test concentration by a dilution series.

One test concerns CP237. In outline:
(§1)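 P. falciparum-infected erythrocytes (0.3% parasitemia, 2.5% hematocrit) incubated with compound 72 h at 37 C, 5% CO2. Parasite DNA detected by SYBR Green after lysis, overnight at room temperature; normalised to 0.29 uM artemisinin and DMSO.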

The subject of a further test is CP238. In outline:
as §1

In another test the test system is CP247. In outline: as §1
Another test has as its system CP250. In outline: as §1
In a further test the test system is CP252. In outline:
as §1

The next test relates to CP256. In outline: as §1
A further test concerns CP262. In outline:
as §1

The next test concerns CP265. In outline: as §1
A further test concerns CP266. In outline:
as §1

The next test relates to CP269. In outline: as §1
The subject of a further test is CP286. In outline:
as §1

In a further test the test system is CP297. In outline:
as §1

Another test has as its system CP305. In outline: as §1
In another test the test system is CP315. In outline:
as §1

A further test deals with CP325. In outline:
as §1

For a further test, the system named is CP335. In outline: as §1
Another test deals with CP329. In outline:
as §1

The subject of another test is CP260. In outline: as §1
A further test concerns CP268. In outline:
as §1

The test system of the next test is CP291. In outline: as §1

SMILES strings stand for the structures. Inconclusive results are not listed. Active and inactive are the calls of the source. Calls come from the whole dose curve; as a rule, active = well fitted inhibition curve with a large enough effect; inconclusive = small, poorly fitted or top-dose-only effect; inactive = flat fitted curve, though single readings scatter.
Potency is the fitted concentration of half-maximal effect.

Turning to `CCN(CC)CCOC(=O)C(c1ccccc1)C1CCCCC1` (stereo not given), the Potency result with CP237, in the test on CP238, with CP247, in the test with CP250, with CP252 and in the test with CP256 was “inactive” in each case. The Potency entry in the test with CP262, in the test on CP265, in the test with CP266, in the test with CP269, in the test on CP286 and in the test with CP297 was “inactive” in each case. Besides, the Potency entry with CP305, in the test on CP315, in the test with CP325 and in the test with CP335 was “inactive” in each case.
Take `c1ccc(CNCCNCc2ccccc2)cc1`: the Potency in the test with CP237 is 3.16 µM (active); in the test with CP297, 12 µM (active). For the same compound, the Potency result in the test with CP250, with CP262, in the test on CP315 and with CP329 was “inactive” in each case.
Take `COc1ccc(CCN2CCC(Nc3nc4ccccc4n3Cc3ccc(F)cc3)CC2)cc1`: the Potency in the test on CP237 was 2.24 µM (active); with CP238, 3.55 µM (active); in the test with CP247, 3.98 µM (active); with CP250 it was 2.24 µM (active); with CP252, 3.16 µM (active); in the test with CP256, 3.55 µM (active). For the same compound, the Potency was 1 µM (active) with CP260; 3.98 µM (active) in the test with CP265; 4.78 µM (active) with CP268; 4.78 µM (active) in the test on CP269; 2.51 µM (active) with CP286; 4.26 µM (active) in the test with CP291. For the same compound, the Potency was 5.36 µM (active) in the test on CP297; 4.26 µM (active) with CP305; 12 µM (active) in the test with CP315; 4.26 µM (active) in the test with CP325; 9.53 µM (active) in the test on CP329; 3.79 µM (active) with CP335.
For `CCOC(=O)/C=C(C)/C=C/C=C(C)/C=C/c1c(C)cc(OC)c(C)c1C`, the Potency result in the test on CP237, with CP262, in the test on CP266, with CP268, in the test with CP269 and with CP291 was “inactive” in each case. For the same compound, the Potency result in the test on CP297, with CP305, with CP315, with CP325 and with CP329 was “inactive” in each case.
In the case of `CCCCCCCCCCCCCCNCCO`, the Potency is 4.47 µM (active) in the test on CP237, 10 µM (active) in the test on CP247, 4.47 µM (active) with CP260 and 3.55 µM (active) in the test on CP286. Also, the Potency entry with CP262, in the test on CP266, in the test with CP269, in the test with CP291, with CP315 and in the test with CP325 was “inactive” in each case. The Potency entry in the test with CP329 and with CP335 was “inactive” throughout.
As to `CN(C)CCOc1ccccc1Cc1ccccc1`, the Potency in the test on CP237 is 3.16 µM (active); in the test on CP238 it was 7.94 µM (active); in the test on CP260, 2.51 µM (active); in the test with CP265, 2.24 µM (active); in the test with CP297, 4.26 µM (active). Moreover, the Potency result with CP315 was “inactive”.
As for `COCc1c(C(C)C)nc(C(C)C)c(/C=C/[C@@H](O)C[C@@H](O)CC(=O)O)c1-c1ccc(F)cc1`, the Potency result in the test on CP237, with CP238, in the test with CP250, with CP252, in the test on CP256 and with CP260 was “inactive” each time. For the same compound, the Potency result in the test on CP262, with CP265, in the test on CP266, in the test on CP268, in the test on CP269 and with CP286 was “inactive” throughout. For the same compound, the Potency result with CP291, with CP297, in the test on CP305, with CP315, with CP325 and in the test with CP329 was “inactive” each time. For the same compound, in the test with CP335, the Potency result was “inactive”.
`CCOc1ccc2nc3cc(N)ccc3c(N)c2c1`: the Potency is 4.47 µM (active) in the test with CP237; 5.01 µM (active) in the test with CP238; 10 µM (active) with CP247; 8.91 µM (active) in the test on CP250; 7.08 µM (active) in the test on CP252; 4.47 µM (active) in the test on CP256. Also, the Potency in the test with CP260 was 3.98 µM (active); in the test on CP265, 11.2 µM (active); in the test on CP268, 15.1 µM (active); in the test with CP269, 9.53 µM (active); with CP286 it was 1.41 µM (active); in the test on CP291, 12 µM (active). The Potency is 15.1 µM (active) in the test on CP297; 9.53 µM (active) in the test on CP305; 4.26 µM (active) in the test with CP315; 15.1 µM (active) with CP329; 6.01 µM (active) in the test on CP335.
Regarding `CN(C)CCCOc1nn(Cc2ccccc2)c2ccccc12`, in the test with CP237, the Potency was 3.16 µM (active). Further, the Potency entry with CP238, in the test with CP250, with CP252, in the test on CP256, with CP260 and with CP262 was “inactive” each time. In addition, the Potency result with CP266, in the test with CP269, in the test with CP286, with CP297, with CP305 and with CP315 was “inactive” in each case. The Potency result with CP325 and with CP329 was “inactive” throughout.
Turning to `CNCCC(Oc1ccccc1C)c1ccccc1` (stereo not given), the Potency result with CP237, in the test with CP250, in the test on CP252, in the test with CP260, in the test with CP262 and in the test with CP269 was “inactive” throughout. In addition, the Potency entry in the test on CP286, in the test with CP291, in the test on CP297, in the test with CP315, in the test with CP325 and in the test with CP335 was “inactive” each time.
As to `OC(CCN1CCCCC1)(c1ccccc1)c1ccccc1`, the Potency in the test with CP237 is 4.47 µM (active); with CP265 it was 8.91 µM (active); in the test on CP286 it was 11.2 µM (active); with CP297, 6.01 µM (active). For the same compound, the Potency entry in the test on CP250 and in the test on CP266 was “inactive” in each case.
With `Oc1c(I)cc(Cl)c2cccnc12`, the Potency entry in the test with CP237, in the test with CP266, in the test with CP268, in the test with CP269, in the test with CP286 and in the test on CP297 was “inactive” in each case. Besides, the Potency entry in the test with CP305, in the test with CP315, with CP325, with CP329 and in the test on CP335 was “inactive” each time. Also, the Potency in the test with CP238 is 11.2 µM (active); with CP247, 12.6 µM (active); with CP250, 5.01 µM (active); with CP252, 11.2 µM (active); with CP256, 2.51 µM (active).
With `c1ccc(-c2ccc(C(c3ccccc3)n3ccnc3)cc2)cc1` (stereo not given), the Potency in the test with CP237 is 8.91 µM (active); in the test on CP247, 7.94 µM (active); in the test with CP252, 10 µM (active); in the test on CP297 it was 6.75 µM (active); in the test on CP315, 16.9 µM (active). The Potency entry in the test on CP262 is “inactive”.
In the case of `Cc1ccc(C(=O)C(C)CN2CCCCC2)cc1` (stereo not given), the Potency entry in the test with CP237, with CP238, with CP247, with CP250, in the test with CP252 and in the test with CP256 was “inactive” throughout. The Potency entry in the test on CP262, with CP266, with CP268, in the test on CP286, in the test on CP291 and in the test on CP297 was “inactive” throughout. Further, the Potency entry in the test with CP305, in the test with CP315, with CP325 and with CP329 was “inactive” each time. The Potency in the test on CP265 was 10 µM (active).
For the compound `CC(C)=CCC1C(=O)N(c2ccccc2)N(c2ccccc2)C1=O`, in the test on CP237, the Potency was 11.2 µM (active). The Potency entry with CP238, with CP247, in the test with CP265, with CP266, with CP268 and in the test with CP315 was “inactive” throughout.
Turning to `Cc1ccc(O)c2ncccc12`, the Potency result in the test with CP237, in the test with CP238, with CP247, in the test on CP250, with CP252 and in the test with CP256 was “inactive” in each case. Further, the Potency entry in the test with CP262, with CP265, in the test on CP266, in the test on CP268, in the test on CP269 and with CP291 was “inactive” each time. Moreover, the Potency result in the test with CP297, in the test on CP305, in the test with CP315, with CP325 and in the test on CP329 was “inactive” each time.
Take `COc1c(C)c2c(c(O)c1C/C=C(\C)CCC(=O)O)C(=O)OC2`: the Potency in the test with CP237 was 3.55 µM (active); with CP238, 3.16 µM (active); in the test with CP250, 3.16 µM (active); with CP252, 2.51 µM (active); with CP256, 3.16 µM (active); in the test with CP260 it was 3.16 µM (active). In addition, the Potency with CP265 is 3.16 µM (active); in the test on CP269, 5.1 µM (active); with CP286, 3.16 µM (active); in the test on CP291, 4.05 µM (active); with CP297, 5.1 µM (active); in the test with CP305, 4.05 µM (active). Moreover, the Potency was 6.42 µM (active) in the test with CP329 and 3.22 µM (active) in the test on CP335.
